This passage reports z-score and composite z-score results from PubChem BioAssay.

Assay [1] can be described thus: HepG2 liver cancer cell viability effects, profiling panel, resazurin fluorescence, 24 h, PK04 Diversity Set (AID 1172). Further: test concentration not given here. The conditions noted are these: higher = more signal. (In general: Alamar Blue is a resazurin reagent that responds to reducing activity.)
A short description of assay [2]: basal S. cerevisiae growth modulation, no modifier, primary screen, OD600, strain BY4716, 24 h, basal condition (AID 1173). The conditions noted are these: OD600, 24 h, higher = more signal, called active from +8 up or from −8 down.
A short description of assay [3]: MM1S myeloma cell viability, profiling panel, resazurin fluorescence, basal, 24 h, PK04 Diversity Set (AID 1174).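 Further: MM1S multiple myeloma cell line; test concentration not given here.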 The conditions noted are these: higher = more signal, called active from +8 up or from −8 down.
The target of assay [4] is Dihydroorotate dehydrogenase (quinone), mitochondrial (Plasmodium falciparum (isolate 3D7)) (UniProt Q08210). Put plainly: PfDHODH enzyme inhibitors, primary screen, biochemical, C-terminal His tag, absorbance 600 nm (AID 1175).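 Further: recombinant parasite enzyme with a five histidine tag at its C terminus; test concentration not given here.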 The conditions noted are these: DCIP absorbance 600 nm, higher = more signal, called active from +8 up or from −8 down.
Chain of Dihydroorotate dehydrogenase (quinone), mitochondrial (Plasmodium falciparum (isolate 3D7)) (Q08210 whole entry, looked up): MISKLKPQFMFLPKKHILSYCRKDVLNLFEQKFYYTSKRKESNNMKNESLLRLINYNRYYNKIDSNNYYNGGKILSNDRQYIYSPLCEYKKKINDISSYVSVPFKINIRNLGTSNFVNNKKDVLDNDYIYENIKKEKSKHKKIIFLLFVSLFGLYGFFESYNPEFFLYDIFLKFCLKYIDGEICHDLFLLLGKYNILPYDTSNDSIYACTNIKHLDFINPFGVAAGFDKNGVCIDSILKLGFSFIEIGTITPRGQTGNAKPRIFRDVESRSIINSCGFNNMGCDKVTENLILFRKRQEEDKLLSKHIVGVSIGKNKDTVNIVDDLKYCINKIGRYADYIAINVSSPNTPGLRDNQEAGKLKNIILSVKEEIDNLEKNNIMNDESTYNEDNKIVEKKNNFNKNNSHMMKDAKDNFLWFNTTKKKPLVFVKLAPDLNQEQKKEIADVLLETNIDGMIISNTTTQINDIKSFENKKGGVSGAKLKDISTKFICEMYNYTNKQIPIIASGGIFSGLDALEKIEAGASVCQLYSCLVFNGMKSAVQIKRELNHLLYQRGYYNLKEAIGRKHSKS
A short description of assay [5]: P. aeruginosa biofilm formation inhibitors, primary screen, strain PAO1, LB-PBS medium, absorbance 600 nm (AID 1176). Further: test concentration not given here. The conditions noted are these: P. aeruginosa PAO1 growth/biofilm, A600, 12 h; higher = more signal.
Assay [6] can be described thus: S. cerevisiae RM11-1a growth modifiers, primary screen, strain RM11-1a, OD600, basal, 24 h (AID 1177).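 Further: cultures grown under basal conditions with no added stressor; test concentration not given here.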 As to conditions: OD600, 24 h, higher = more signal, called active from +8 up or from −8 down.
Assay [7] can be described thus: E. coli acrAB mutant growth effects, primary screen, E. coli filamentation inducers, strain DRC39, OD650, 24 h (AID 1178).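 Further: growth measured as culture turbidity by optical density at 650 nm; test concentration not given here.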 The conditions noted are these: higher = more signal, called active from +8 up or from −8 down.
Assay [8] can be described thus: E. coli acrAB mutant growth effects, primary screen, E. coli filamentation inducers, strain DRC39, OD650, 48 h (AID 1179).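 Further: screen aims at cell division blockers that make cells filament.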 The conditions noted are these: E. coli DRC39 delta-acrAB growth, higher = more signal, called active from +8 up or from −8 down.
Assay [9] is described as follows: RPMI8226 myeloma cell viability, profiling panel, resazurin fluorescence, basal, 24 h, PK04 Diversity Set (AID 1180).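 Further: RPMI8826 multiple myeloma cell line at 5000 cells per well; test concentration not given here.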 As to conditions: higher = more signal.
Assay [10] deals with E3 ubiquitin-protein ligase XIAP (Homo sapiens) (UniProt P98170). Kind of assay: XIAP binders, primary screen, biophysical, small-molecule microarray, fluorescence 635 nm (AID 1181).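 Further: score merges 667 nm emission and signal to noise over triplicate slides.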 As to conditions: small-molecule microarray binding, higher = more signal.
Chain of E3 ubiquitin-protein ligase XIAP (Homo sapiens) (P98170 whole entry, looked up): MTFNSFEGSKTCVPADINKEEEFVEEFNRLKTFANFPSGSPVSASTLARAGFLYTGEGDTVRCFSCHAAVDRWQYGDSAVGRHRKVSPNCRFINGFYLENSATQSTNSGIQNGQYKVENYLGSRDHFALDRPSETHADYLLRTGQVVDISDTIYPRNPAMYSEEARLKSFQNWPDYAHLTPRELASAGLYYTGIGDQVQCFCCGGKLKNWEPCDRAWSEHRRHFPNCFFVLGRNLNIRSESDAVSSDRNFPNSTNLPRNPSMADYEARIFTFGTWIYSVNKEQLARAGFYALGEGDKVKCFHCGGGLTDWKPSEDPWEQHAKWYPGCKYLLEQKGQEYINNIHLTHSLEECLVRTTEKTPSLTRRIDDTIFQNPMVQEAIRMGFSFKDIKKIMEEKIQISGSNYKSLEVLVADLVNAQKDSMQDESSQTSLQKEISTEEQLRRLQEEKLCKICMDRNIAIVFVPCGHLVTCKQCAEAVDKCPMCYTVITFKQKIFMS

Active and inactive are the calls of the source. Unless noted, how the calls were made is not given here.

Consider `CCCNC(=O)OC[C@H]1O[C@H](CCON=C(C)CCN2CCCc3nc(C)c(C)cc32)C=C[C@@H]1Oc1ccc(OC)cc1`, for which the z-score is 0.691 in assay [1]; 0.766 (inactive) in [2]; -0.291 (inactive) in [3]; 0.9 (inactive) in assay [5]; -0.295 (inactive) in assay [6]; 0.908 (inactive) in assay [7]. For the same compound, the z-score is 0.557 (inactive) in assay [8] and 1.46 in [9]. The composite z-score in [4] was 0.0151 (inactive); in assay [10], 0.284.
Consider `COC(=O)[C@@H]1CC[C@H](C)[C@@H](c2ccc(C)cc2)N1C(=O)c1ccc(C=NO[C@@H](C)c2cn([C@H](CO)Cc3ccccc3)nn2)cc1`, for which the z-score in [1] is -1.27; in assay [2], -0.476 (inactive); in [3] it was -1.93 (inactive); in assay [5] it was 0.171 (inactive); in assay [6], 1.35 (inactive); in assay [7] it was 0.836 (inactive). The values for the z-score in assay [8] and in [9] were 0.161 (inactive) and -1.16, respectively. In addition, the composite z-score is -1.41 (inactive) in assay [4] and -0.102 in assay [10].
Regarding `CCCCC#C[C@@H]1C=C[C@H](OC(C)=O)[C@@H](COC(C)=O)O1`, the z-score in [1] is 0.693; in assay [2], -1.44 (inactive); in [3] it was -3.24 (inactive); in [5], 0.909 (inactive); in [6], -0.667 (inactive); in assay [7] it was -0.233 (inactive). Moreover, the z-score in [8] was -0.248 (inactive); in [9], -1.82. Moreover, the figures for the composite z-score in [4] and in assay [10] were -0.216 (inactive) and 0.474, respectively.
In the case of `CCOC(=O)NN=C1C[C@@H](O)[C@@H](O)[C@@H]2[C@@H]3C(=O)N(Cc4ccccc4)C(=O)[C@@H]3CC[C@H]12`, the z-score in assay [1] is 1.16; in assay [2] it was -0.892 (inactive); in assay [3], 1.41 (inactive); in assay [5], 0.483 (inactive); in assay [6], -1.1 (inactive); in assay [7], -0.077 (inactive). The z-score in assay [8] is 0.495 (inactive); in [9], 1.89. For the same compound, the values for the composite z-score in assay [4] and in assay [10] were -0.451 (inactive) and -0.27, respectively.
As for `CCOC(=O)[C@H](CC(C)C)NC(=O)CCC1CC(OC(=O)NCc2cccc3ccccc23)CC2(CCCC(COC(=O)NCCC(C)C)O2)O1` (stereo not given in full), the z-score in [1] was 0.232; in assay [2] it was -2.17 (inactive); in assay [3] it was 0.771 (inactive); in assay [5] it was 0.131 (inactive); in [6], -3.91 (inactive); in assay [7], -0.259 (inactive). The values for the z-score in assay [8] and in [9] were -0.457 (inactive) and -0.286, respectively. Also, the results for the composite z-score in assay [4] and in assay [10] were -2.64 (inactive) and 0.117, respectively.
As for `CO[C@@H]1COC(=O)[C@H](CCSC)NC(=O)CC=C[C@@H](C)COC(=O)[C@H](C)NC(=O)CC=C[C@H]1C`, the z-score is 0.356 in [1]; -1.15 (inactive) in assay [2]; 0.457 (inactive) in assay [3]; -0.838 (inactive) in assay [5]; -0.224 (inactive) in assay [6]; 0.916 (inactive) in [7]. The z-score in assay [8] is 0.577 (inactive); in [9] it was 0.693. In addition, the composite z-score in assay [4] was 0.262 (inactive); in [10], -0.324.
For `CO[C@@H]1COC(=O)[C@H](CCSC)NC(=O)CC=C[C@@H](C)COC(=O)CCC[C@H]1C`, the z-score in [1] was 1.09; in [2] it was -0.509 (inactive); in assay [3] it was -0.11 (inactive); in assay [5], -0.892 (inactive); in assay [6], 0.0665 (inactive); in assay [7] it was 0.104 (inactive). For the same compound, the z-score is 0.156 (inactive) in assay [8] and 0.53 in assay [9]. Besides, the composite z-score is -0.555 (inactive) in assay [4] and 0.871 in [10].
Turning to `O=C1[C@H]2[C@H]3[C@H](O)[C@H](O)CC(=NOC[C@@H](O)COCc4ccco4)[C@@H]3CC[C@H]2C(=O)N1C[C@@H]1CCCO1`, the z-score is 0.188 in assay [1]; 0.408 (inactive) in assay [2]; 0.59 (inactive) in assay [3]; -0.662 (inactive) in assay [5]; 1.1 (inactive) in assay [6]; 0.93 (inactive) in assay [7]. For the same compound, the z-score is 1.14 (inactive) in assay [8] and -0.256 in assay [9]. Besides, the composite z-score in [4] was 0.121 (inactive); in assay [10], 0.137.
As to `CCOC(=O)[C@H](Cc1ccccc1)NC(=O)CCC1CC(OC(=O)NCc2ccc3c(c2)OCO3)CC2(CCCC(COC(=O)NCCC(C)C)O2)O1` (stereo not given in full), the z-score is -0.341 in assay [1]; -0.426 (inactive) in assay [2]; 0.812 (inactive) in assay [3]; -1.17 (inactive) in assay [5]; 0.895 (inactive) in [6]; 0.308 (inactive) in assay [7]. Moreover, the z-score in [8] was 0.249 (inactive); in assay [9], 0.75. Besides, the composite z-score is 0.55 (inactive) in assay [4] and -0.0559 in [10].
As to `CCOC(=O)NN=C1C[C@@H](O)[C@@H](O)[C@@H]2[C@@H]3C(=O)N(c4cccc(Oc5ccccc5)c4)C(=O)[C@@H]3CC[C@@H]12`, the z-score in [1] is 0.358; in assay [2] it was -0.22 (inactive); in assay [3] it was -0.285 (inactive); in [5], 0.225 (inactive); in assay [6] it was -0.114 (inactive); in [7], -0.347 (inactive). For the same compound, the results for the z-score in assay [8] and in assay [9] were -1.28 (inactive) and 0.0541, respectively. Moreover, the values for the composite z-score in [4] and in assay [10] were -0.108 (inactive) and -0.122, respectively.
On to `CCOC(=O)[C@H](CC(C)C)NC(=O)CCC1CC(OC(=O)NCCc2ccc(F)cc2)CC2(CCCC(COC(=O)NCCOc3ccccc3)O2)O1` (stereo not given in full), for which the z-score in assay [1] was -0.972; in assay [2], 0.0544 (inactive); in [3], 0.2 (inactive); in assay [5], -0.883 (inactive); in [6], 0.446 (inactive); in [7], -0.183 (inactive). Further, the z-score was 0.168 (inactive) in assay [8] and 0.161 in assay [9]. In addition, the composite z-score is 0.95 (inactive) in assay [4] and -0.214 in assay [10].
As for `CC(CCN1CCc2nc(-c3ccccc3)c(-c3ccccc3)cc2C1)=NOC[C@@H](O)COCc1ccco1`, the z-score in assay [1] is -1.2; in assay [2], -2 (inactive); in [3], -1.88 (inactive); in assay [5], -0.0417 (inactive); in assay [6], 0.358 (inactive); in [7], 0.943 (inactive). Besides, the z-score in assay [8] was 1.14 (inactive); in [9] it was -1.31. Also, the results for the composite z-score in [4] and in assay [10] were -0.727 (inactive) and 0.239, respectively.
